# Shown is part of a subset that was picked to be rich in hits.
# Tb PYK inh: inhibitors of Trypanosoma brucei pyruvate kinase | AID 624173 | Potency, µM (doses to about 76.8 µM), without a hit: at the highest dose activity, negative = inhibition, most hits filed as inhibitors | actives 0.12% (n = 410,000) | TbPYK enzyme, Kinase-Glo Plus ATP luminescence, 45 min | Q57TT1; note: potency is the fitted concentration of half-maximal effect; % is set by controls: 0 for no effect and ±100 for the full control effect; nearly all actives have a fitted effect of over 50% in size
#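 Enzyme and substrate buffer are dispensed first and compound is pin-transferred. ADP at 130 uM final then starts the reaction, which runs 45 min at room temperature. Detection reagent is added for 10 min before luminescence is imaged.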
# Shiga toxin inh: inhibitors of Shiga toxin in Vero cells. Vero cells, Shiga toxin protein synthesis inhibition reporter. inhibition, % at 38.7 µM. actives 9.2% (n = 290,000). AID 2315; in the data active = inhibition mostly above about 28%, no sharp cut-off; inactive = mostly below about 43%; note: 0% is about no effect
# LmPK inh: blocks Leishmania mexicana pyruvate kinase activity | Q27686 | purified LmPK, Kinase-Glo ATP luminescence, 1 h | Potency, µM (series often up to 57.5 µM), without a hit: top-dose activity change, negative = inhibition, most hits filed as inhibitors | actives 0.37% (n = 290,000) | AID 1721; note: potency is the fitted concentration of half-maximal effect; % is set by controls: 0 for no effect and ±100 for the full control effect
# Target sequence (Q27686 whole entry, looked up): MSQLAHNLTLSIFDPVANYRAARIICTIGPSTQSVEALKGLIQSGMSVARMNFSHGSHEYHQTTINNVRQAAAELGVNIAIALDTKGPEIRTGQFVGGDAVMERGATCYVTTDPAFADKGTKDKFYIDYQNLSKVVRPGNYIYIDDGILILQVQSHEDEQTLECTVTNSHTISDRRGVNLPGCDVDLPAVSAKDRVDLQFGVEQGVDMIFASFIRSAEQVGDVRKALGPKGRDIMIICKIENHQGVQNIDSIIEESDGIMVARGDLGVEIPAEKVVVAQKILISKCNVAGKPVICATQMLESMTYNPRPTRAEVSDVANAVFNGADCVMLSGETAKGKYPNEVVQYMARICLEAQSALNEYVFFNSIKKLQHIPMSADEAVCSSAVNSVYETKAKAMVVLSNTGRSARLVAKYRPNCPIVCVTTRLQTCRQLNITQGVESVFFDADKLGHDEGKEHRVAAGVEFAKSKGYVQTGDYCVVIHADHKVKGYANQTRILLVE
#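 0.1 nM LmPK, 0.5 mM PEP, 0.1 mM ADP; 50 mM imidazole pH 7.2, 7 mM MgCl2, 50 mM KCl; 1 h RT. Kinase-Glo luminescence readout, normalized to no-enzyme (full inhibition) and uninhibited wells.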
# Sm TGR block: inhibitors of Schistosoma mansoni thioredoxin glutathione reductase; Q962Y6; purified TGR, DTNB reduction, TNB absorbance 405 nm; Potency, µM (highest dose often 114 µM), for inactives: at the top dose activity change, negative = inhibition, actives largely listed as inhibitors; actives 3% (n = 360,000); AID 485364; note: potency is the fitted concentration of half-maximal effect; % is set by controls: 0 for no effect and ±100 for the full control effect; nearly all actives have a fitted effect of over 60% in size
#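 TGR 20 nM + NADPH 100 uM (dispensed conc.), cpd preinc 15 min RT; start with NADPH (500 uM addition) then DTNB (15 mM addition). Kinetic TNB absorbance, 405 nm filter. Four-parameter Hill fit across titration.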
# CHX counter: counter-screen hit for Shiga toxin inhibitors, cycloheximide; cell reporter, cycloheximide protein synthesis inhibition counterscreen; max response, %; actives 12% (n = 300,000); AID 2314; in the data active = max response mostly above about 13%, no sharp cut-off; inactive = mostly below about 14%; note: read at 38.3 µM for the half of the compounds with a filed dose; 0% is about no effect
# Giardia FBPA inh: Giardia lamblia aldolase inhibition. A8B2U2. purified Giardia FBPA. Potency, µM (doses to about 59.6 µM), inactives show at the highest dose activity, negative = inhibition, most hits filed as inhibitors. actives 0.71% (n = 290,000). AID 2451; note: potency is the fitted concentration of half-maximal effect; % is set by controls: 0 for no effect and ±100 for the full control effect; nearly all actives have a fitted effect of over 55% in size
#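 40 nM FBPA preincubated 10 min at RT with compound (up to 57.5 uM final), then substrate plus GAPDH/TPI/NAD/arsenate coupling and diaphorase/resazurin added. Fluorescence read after 20 min at RT, 525/598 nm.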
# Starred values were filed as active, the others as inactive; u = inconclusive; x = no result given; [ ] = dose if it differs, or a comment. Unless noted, calls come from the whole dose curve; as a rule, active = well fitted curve in the direction sought with a large enough effect; inconclusive = small, poorly fitted or top-dose-only effect, or another doubt; inactive = no such curve, though single readings can be large; an effect the other way counts as inactive or inconclusive.
SMILES,Tb PYK inh,Shiga toxin inh,LmPK inh,Sm TGR block,CHX counter,Giardia FBPA inh
CCSc1nnc(NC(=O)c2cc(C)nc3ccccc23)s1,1.4%,-15.4,-0.3%,0.0%,-3.8,0.7%
O=C(NCCOc1ccc(Cl)cc1)C(=O)NCC1CCCO1 (stereo not drawn),-1.4%,-11.4,-8.4%,-5.0%,0.7,1.2%
COc1ccc(NC(=O)c2oc3ccccc3c2NC(=O)Cc2coc3c(C)c(C)ccc23)cc1,0.9%,x,x,-1.8%,x,x
Cc1ccc(NC(=O)CSc2nc3c(sc4ccccc43)c(=O)n2CCCC(=O)NC2CCCC2)cc1C,4.1%,x,x,0.1%,x,x
CCC1CCCCN1C(=O)COC(=O)c1cc(C)nc2ccccc12 (stereo not drawn),-0.3%,x,x,2.3%,x,x
Cc1nc2c(c(SCC(=O)Nc3ccccc3C(F)(F)F)n1)CCC2,0.0%,x,x,-0.4%,x,x
Cc1ccc(-c2cc(C(=O)N/N=C/c3c[nH]c4ccccc34)n[nH]2)o1,-0.7%,-0.6,1.6%,-11.8%,16.8*,4.3%
N/C(Cc1cccs1)=N\OC(=O)COc1ccc(Cl)cc1Cl,-2.8%,127.2*,2.1%,22.0%,59.1*,6.9%
COCc1cc(=O)n2[nH]c(-c3ccc(C)cc3)cc2n1,4.7%,71.7*,-3.5%,-11.6%,37.2*,-13.1%
CCc1c(C)nc2cc(-c3ccc(OC)cc3)[nH]n2c1=O,8.6%,130.4*,11.9%,15.5%,32.4*,5.2%
CCCCC/C=C\C[C@@H]1O[C@H]1/C=C/C(O)C/C=C\CCCC(=O)O (stereo partly drawn),x,x,x,x,x,3.8%
C/C(=N\Nc1nncc2ccccc12)c1cccc(OC(F)F)c1,-21.4%,65.4*,-9.1%,-0.2%,20.4*,6.7%
Cc1cccc(OCCn2nnc3sc4c(c3c2=O)CCCC4)c1,1.6%,x,x,1.5%,x,x
CC(C)NS(=O)(=O)c1ccc(OCC(=O)N2CCN(c3ccccc3F)CC2)cc1,-3.4%,x,x,-2.9%,x,x
CC(C)C1Nc2ccc(C(=O)O)cc2C2C=CCC21 (stereo not drawn),u,-10.3,1.1%,20µM*,-2.0,-18.7%
Cc1ccc(-c2cc3ncc(C#N)c(N)n3n2)cc1,-1.3%,69.4*,-6.0%,-0.9%,24.1*,-1.4%
O=C(Nc1ccc(OC(F)F)c(Cl)c1)c1cccc(OC(F)F)c1,8.1%,66.6*,5.4%,7.7%,42.8*,u
Cc1nc(NC(=O)c2ccccc2)sc1-c1csc(Nc2cccc(F)c2)n1,x,61.8,-0.8%,12.2%,13.4*,-15.9%
CN1c2ccccc2-c2nc(SCC(=O)Nc3ccccc3C(F)(F)F)ncc2S1(=O)=O,-4.0%,x,x,7.9%,x,x
CCCc1ccc(OCc2ccc(C(=O)N3CCSCC3)o2)cc1,0.7%,155.8*,1.2%,-22.6%,85.8*,3.4%
Cc1ccc(NCN2C(=O)c3ccccc3C2=O)cc1Cl,3.1%,x,x,x,x,x
O=C(O)CC/C(=N/NC(=O)c1cccs1)c1ccccc1,-2.4%,24.5*,2.3%,-0.5%,76.6*,1.0%
CCOC(=O)c1c(C)nc2sc3c(c2c1-c1ccc(OC)cc1)NC(c1ccccc1)NC3=O (stereo not drawn),-3.8%,-20.0,5.0%,-0.7%,-2.2,1.4%
COc1ccc(CC2=C(O)c3ccccc3C(=O)C2=O)cc1,-3.8%,-14.6,2.3%,u,-3.8,-20.4%
O=C(NCCNC(=O)c1ccc(F)cc1)c1ccc(F)cc1,0.9%,x,x,x,x,x
SMILES,Tb PYK inh,Shiga toxin inh,LmPK inh,Sm TGR block,CHX counter,Giardia FBPA inh
CCOC(=O)NCCOC(=O)Nc1ccc(Cl)cc1,2.5%,28.1,-3.8%,19.2%,10.8,-9.8%
Oc1ccc2ccccc2c1C=NCc1cn2ccsc2n1,-11.0%,14.8,2.8%,23.3%[11.4 µM],15.6,1µM*
Cc1ccc(Cn2c3ccccc3c3cnn(CC(=O)N4CCCCCC4)c(=O)c32)cc1,-2.2%,x,x,-1.5%,x,x
CN(Cc1ccco1)C(=O)c1ccc(OC2CCN(Cc3ccccn3)CC2)cc1,-3.2%,4.1,-3.7%,u,6.3,x
O=C1N(Cc2ccccc2)c2ccccc2OC1(F)F,-2.8%,x,x,x,x,x
O=C(c1cc2c(=O)oc3ccccc3c2s1)N1CCN(c2ccccc2)CC1,-0.1%,x,x,-0.3%,x,x
Cc1cc(/C=N/NC(=O)C(=O)NCc2ccccn2)c(C)n1-c1ccccc1,1.4%,46.2*,-3.0%,-1.1%,28.0*,-12.1%
Cc1ccc(/C=N/NC(=O)c2ccccc2OCc2cccc(Br)c2)o1,-5.8%,-9.2,1.9%,-17.1%,15.2*,-8.2%
NC(=O)c1sc2nc3c(cc2c1N)CCC3,-5.5%,47.9*,-28.0%,-5.1%,22.0*,-5.9%
O=C(NCCOc1ccccc1)C(=O)NCC1CCCO1 (stereo not drawn),2.7%,36.9*,0.1%,-7.7%,11.6*,2.6%
O=C(N=C1N=C2C=CC=CN2Cc2ccccc21)c1ccc(S(=O)(=O)N2CCCC2)cc1,-5.5%,96.9*,-8.5%,3.7%,55.4*,1.8%
Cc1ccc(OCc2ccc(-c3ccccc3)cc2)c([N+](=O)[O-])n1,-2.5%,29.2,4.3%,-3.9%,25.1*,-0.5%
CCOC(=O)c1cnc2cc(-c3ccc(Cl)cc3)nn2c1N,2.6%,35.4,-3.9%,3.5%,27.5*,4.8%
CCOc1ccc(NC(=O)c2cn(C)c(=O)c3cc(OC)c(OC)cc23)cc1,-8.3%,x,x,3.3%,x,x

# From PubChem BioAssay
